# The source made the active and inactive calls.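 Rule for the calls: active = cell event count below 40, meaning activity score above 60 where score is 100 minus count; inactive = the rest.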
# Test: LNCaP cell loss by flow event count, confirmation, cytotoxicity control for prostate differentiation activator project, single point (AID 1076);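 note: counts scatter-gated live cells after medium removal discards detached dead cells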
# Conditions: flow cytometry event count, 4 d, at 100 µM, stronger effect = lower value
row,Structure (SMILES),cell event count
1,COc1ccccc1N1CCN(Cc2cc(Br)c(O)c3ncccc23)CC1,17 (active)
2,COc1ccc(-c2coc3c(CN4CCCCC4)c(O)c(CN4CCCCC4)c(O)c3c2=O)cc1,7 (active)
3,O=C(CCCCCn1c(=O)[nH]c2ccccc2c1=O)NCCCN1CCN(c2ccccc2F)CC1,18 (inactive)
4,COc1ccc(N2CCN(CCCNC(=O)CCCn3c(=O)[nH]c4ccsc4c3=O)CC2)cc1,13 (active)
5,COc1ccc(-c2cc(C(F)(F)F)nc(N3CCN(C)CC3)n2)cc1,4 (inactive)
6,c1cncc(-c2nc3ccccc3o2)c1,49 (inactive)
7,CCCS(=O)(=O)N1CCCC(C(=O)NCCCN2CCN(c3ccccc3F)CC2)C1 (stereo not given),110 (inactive)
8,CCOC(=O)N1CCN(C(=O)Cc2ccc(-n3c(=O)[nH]c4ccccc4c3=O)cc2)CC1,302 (inactive)
9,CCCS(=O)(=O)N1CCCC(C(=O)NCCCN2CCN(c3cccc(Cl)c3)CC2)C1 (stereo not given),53 (inactive)
10,CCN1CCCC1CNC(=O)c1cc2c(-c3cccc(OC)c3)nn(C)c2s1 (stereo not given),25 (inactive)
11,CCN1C(=O)OC2(CCCCC2)C1(C)O (stereo not given),230 (inactive)
12,CCN(CC)CC(=O)Nc1ccc(-c2nc3cc(NC(=O)CN(CC)CC)ccc3o2)cc1,1 (inactive)
13,CCN(CC)CCCNc1oc(-c2cccc(Cl)c2)nc1C#N,32 (inactive)
14,CCOC(=O)N1CCN(C(=O)CN(c2cccc(C(F)(F)F)c2)S(=O)(=O)c2ccccc2)CC1,137 (inactive)
15,COc1ccc(-n2c3c(cc(C(=O)N4CCC(C)CC4)c2=O)C(=O)CC(C)(C)C3)cc1,115 (inactive)

# Reference: PubChem BioAssay AID1076 (NMMLSC, 2008)
